Test [1] concerns HCC1937. Nature of the test: relative cell viability, compound + RSL3, vs DMSO (fraction of DMSO control); higher = less growth inhibition. The conditions noted are these: 72 h.
For test [2], the system named is MDA-MB-231. The test is described as above. Conditions: 72 h.

This is an account of results in the supplement of paper PMC9492666.
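Also: breast cancer cell viability read out with the CCK-8 kit after co-treatment of each compound with the ferroptosis inducer RSL3.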

Consider `CC[C@H]1[C@@H](O)[C@@H]2[C@H](CC[C@]3(C)[C@@H]([C@H](C)CCC(=O)O)CC[C@@H]23)[C@@]2(C)CC[C@@H](O)C[C@@H]12` [Obeticholic Acid] + COC(=O)c1ccc([C@H]2c3[nH]c4ccccc4c3C[C@H](C(=O)OC)N2C(=O)CCl)cc1 [RSL3], for which the relative cell viability was 0.513 in test [1] and 0.543 in test [2].
For `Nn1nnc2ccccc21` [1-Aminobenzotriazole] + COC(=O)c1ccc([C@H]2c3[nH]c4ccccc4c3C[C@H](C(=O)OC)N2C(=O)CCl)cc1 [RSL3] the same measures were 0.528 and 0.758.
`C=C(C)[C@@H]1CC[C@]2(C)CC[C@]3(C)[C@H](CC[C@@H]4[C@@]5(C)CCC(=O)C(C)(C)[C@@H]5CC[C@]43C)[C@@H]12` + COC(=O)c1ccc([C@H]2c3[nH]c4ccccc4c3C[C@H](C(=O)OC)N2C(=O)CCl)cc1 [RSL3]: the results for the relative cell viability in test [1] and in test [2] were 0.595 and 0.688, respectively.
Turning to `O=C(Nc1ccccc1)N1CCN(c2nc(-c3ccccc3)ns2)CC1` + COC(=O)c1ccc([C@H]2c3[nH]c4ccccc4c3C[C@H](C(=O)OC)N2C(=O)CCl)cc1 [RSL3], the values for the relative cell viability in test [1] and in test [2] were 0.281 and 0.406, respectively.
